Screens deposited in PubChem by several laboratories.
Shown are actives, neighbours in structure and some others; about 1.2% of the full set was active somewhere.
NCOA1 inh – inhibitors of human steroid receptor coactivator 1 (SRC1); inhibition, % at 3.6 µM; AID 588354; HEK293 GAL4-SRC1 luciferase reporter, luminescence; 360,000 tested, 0.12% active;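 active = inhibition above the campaign mean plus 3 SD, with each screening campaign given its own cutoff, cut at about 60% in these data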;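 also: 0% = DMSO treated cells and 100% = gossypol at 36 µM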
SRC2 inh – inhibits human steroid receptor coactivator 2. Q15596. inhibition, % at 9 µM. HEK293 GAL4-SRC2 luciferase reporter, luminescence. 370,000 tested, 0.17% active;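 active = inhibition above the mean inhibition of all tested compounds plus 3 SD, set per campaign, cut at about 52% in these data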;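 also: 0% = DMSO treated cells and 100% = cells given Gossypol at 36 µM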
COUP-TFII inh – blocks human COUP-TFII nuclear receptor; AID 686940; P24468; 370,000 tested, 0.7% active; HEK293T NGFI-A luciferase reporter, luminescence; inhibition, % at 8.6 µM;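 active = inhibition above a per-plate cutoff, mean inhibition of test wells between control levels plus 3 SD, cut at about 38% in these data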;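 also: cells cotransfected with COUP-TFII expression vector driving the NGFI-A reporter; 0% = median of COUP-TF2 test wells and 100% = reporter-only cells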
Gli-Sufu block – Gli-Sufu pathway antagonism; 340,000 tested, 0.74% active; inhibition, % at 5 µM; AID 588413; Sufu-KO-LIGHT fibroblasts, Gli luciferase reporter luminescence;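 active = inhibition above about 55%, limit read from the data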;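 also: 0% = DMSO-treated cells and 100% = wells with medium but no cells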
SRC3 inh – human NCOA3 inhibition | inhibition, % at 3.6 µM | 360,000 tested, 0.17% active | Q9Y6Q9 | HEK293 GAL4-SRC3 luciferase reporter, luminescence | AID 588352;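 active = inhibition above a per-campaign cutoff, the mean of all compounds plus 3 SD, cut at about 60% in these data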;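 also: 0% = DMSO-treated cells and 100% = gossypol-treated cells at 36 µM; higher means less SRC3-driven luciferase light from the GAL4 reporter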
LRH-1 inv ag – inverse agonists of human LRH-1 (NR5A2). HEK293T StAR-luciferase reporter, LRH-1 transfected, 24 h. inhibition, % at 3.6 µM. O00482. 360,000 tested, 0.13% active;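 active = inhibition above the mean inhibition of all tested compounds plus 3 SD, cut at about 73% in these data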;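 also: 0% = DMSO wells and 100% = reporter-only cells lacking LRH-1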
VP16 Luc counter – VP16 inhibition counter-screen for COUP-TFII. shares compounds with COUP-TFII inh. HEK293 Gal4-VP16 luciferase reporter, luminescence. inhibition, % at 8.5 µM. 2,500 tested, 25% active. AID 687007; in the data active = inhibition above about 13%
COUP-TFII conf – confirmation of human COUP-TFII (NR2F2) inhibitors. shares compounds with COUP-TFII inh. HEK293 NGFI-A luciferase reporter, luminescence. inhibition, % at 8.5 µM. 2,500 tested, 45% active;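 active = mean inhibition over three repeats above a set limit taken from the earlier primary screen, cut at about 38% in these data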;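 also: 100% = cells given the luciferase reporter alone without the COUP-TF2 vector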
Starred values were filed as active, the others as inactive.

What do the screens show for `COc1ccc(CNC(=O)c2sc(=O)n(Cc3ccc(S(=O)(=O)N(C)C)cc3)c2C)cc1`?
NCOA1 inh: 14; SRC2 inh: 22; COUP-TFII inh: 45*; SRC3 inh: 11; LRH-1 inv ag: 13; VP16 Luc counter: 8; COUP-TFII conf: 16

Results for COc1ccc(S[C@]2(C(=O)N3CCN(c4ncccn4)CC3)CC(=O)N(C(=O)Nc3ccc(C)c(Cl)c3)[C@@H]2c2ccc(OC)cc2)cc1 ?
SRC2 inh: 0; COUP-TFII inh: 8

What do the screens show for `COC(=O)CSc1nnc(-c2ccc(NS(=O)(=O)c3ccc(C(C)(C)C)cc3)cc2)o1`?
SRC2 inh: 25; COUP-TFII inh: 9

Results for CCCC(=O)OC12CCCN(C1)/C(=C/c1ccc(C#N)cc1)C2 (stereo not drawn) ?
SRC2 inh: 6; COUP-TFII inh: 18

What do the screens show for `Cc1ccc(-n2c(SCC(=O)c3ccc4c(c3)OCO4)nc3ccccc3c2=O)cc1`?
SRC2 inh: 10; COUP-TFII inh: 4

What do the screens show for `CCn1c2c(n(C(C)=O)c1=O)C=C(C(=O)N1CCCC1)C(C)C(c1ccccc1)=C2` (stereo not drawn)?
SRC2 inh: 0; COUP-TFII inh: -77

Results for Cc1cc(Br)ccc1NC(=O)CN(C)C(=O)C1CCN(c2ncnc3sc(C)c(C)c23)CC1 ?
NCOA1 inh: 20; SRC2 inh: 51; COUP-TFII inh: 47*; Gli-Sufu block: 29; SRC3 inh: 31; LRH-1 inv ag: 11; VP16 Luc counter: 10; COUP-TFII conf: 37

How did Cc1cc(C(=O)COC(=O)c2cc(O)c3ccccc3c2O)c(C)n1CC1CCCO1 (stereo not drawn) do in these assays?
NCOA1 inh: -59; Gli-Sufu block: 7; SRC3 inh: 11; LRH-1 inv ag: 10

What do the screens show for `CC[n+]1c(C=C2C=C(C)OC(C)=C2)sc2ccccc21`?
NCOA1 inh: 53; SRC2 inh: -58; COUP-TFII inh: 77*; Gli-Sufu block: 85*; SRC3 inh: 68*; LRH-1 inv ag: 76*; VP16 Luc counter: 12; COUP-TFII conf: 64*

Results for COc1ccc2[nH]c(=O)c3c(c2c1)OC(C)(C)C=C3 ?
NCOA1 inh: 47; SRC2 inh: 63*; COUP-TFII inh: 44*; Gli-Sufu block: -31; SRC3 inh: 44; LRH-1 inv ag: 20; VP16 Luc counter: 0; COUP-TFII conf: 25

Results for CSc1ccc(CN(C)C(=O)c2cc(S(=O)(=O)NCc3ccccc3)ccc2C)cc1 ?
NCOA1 inh: 9; SRC2 inh: 7; COUP-TFII inh: 53*; Gli-Sufu block: 5; SRC3 inh: -4; LRH-1 inv ag: 18; VP16 Luc counter: -5; COUP-TFII conf: 9

Results for CC(C)(C)S(=O)(=O)N1C[C@H]2CC(=O)C(CCO)=C2[C@@H]1CCO ?
SRC2 inh: 15; COUP-TFII inh: 22

What do the screens show for `CN(C)S(=O)(=O)c1cccc(NC(=O)CNc2cccc(S(=O)(=O)N3CCCCC3)c2)c1`?
NCOA1 inh: 19; SRC2 inh: 5; COUP-TFII inh: 45*; SRC3 inh: 24; LRH-1 inv ag: 33; VP16 Luc counter: 3; COUP-TFII conf: 20

How did COc1ccc2cc3c(N)nn(C(=O)Cc4c[nH]c5ccccc45)c3nc2c1 do in these assays?
NCOA1 inh: 79*; SRC2 inh: 56*; COUP-TFII inh: 42*; Gli-Sufu block: -9; SRC3 inh: 51; LRH-1 inv ag: 55; VP16 Luc counter: 24*; COUP-TFII conf: 21
